Data: the supplement of paper PMC11732987, “Enantioselective OTUD7B fragment discovery through chemoproteomics screening and high-throughput optimisation” (Communications Chemistry, 2025)

Experiments:
Assay in all cases: log2 ratio of Biotin-Ahx-Ub-VS probe labelling (fragment/DMSO); higher = less target engagement (more negative = stronger competition), active = hit call of the paper (q ≤ 0.05, log2 ratio ≤ -1)
Settings in all cases: compound concentration: 200 uM; treatment time: 3 h
ALG13 = target: T1, ALG13 (UniProt Q9NP73)
T1 sequence (whole entry): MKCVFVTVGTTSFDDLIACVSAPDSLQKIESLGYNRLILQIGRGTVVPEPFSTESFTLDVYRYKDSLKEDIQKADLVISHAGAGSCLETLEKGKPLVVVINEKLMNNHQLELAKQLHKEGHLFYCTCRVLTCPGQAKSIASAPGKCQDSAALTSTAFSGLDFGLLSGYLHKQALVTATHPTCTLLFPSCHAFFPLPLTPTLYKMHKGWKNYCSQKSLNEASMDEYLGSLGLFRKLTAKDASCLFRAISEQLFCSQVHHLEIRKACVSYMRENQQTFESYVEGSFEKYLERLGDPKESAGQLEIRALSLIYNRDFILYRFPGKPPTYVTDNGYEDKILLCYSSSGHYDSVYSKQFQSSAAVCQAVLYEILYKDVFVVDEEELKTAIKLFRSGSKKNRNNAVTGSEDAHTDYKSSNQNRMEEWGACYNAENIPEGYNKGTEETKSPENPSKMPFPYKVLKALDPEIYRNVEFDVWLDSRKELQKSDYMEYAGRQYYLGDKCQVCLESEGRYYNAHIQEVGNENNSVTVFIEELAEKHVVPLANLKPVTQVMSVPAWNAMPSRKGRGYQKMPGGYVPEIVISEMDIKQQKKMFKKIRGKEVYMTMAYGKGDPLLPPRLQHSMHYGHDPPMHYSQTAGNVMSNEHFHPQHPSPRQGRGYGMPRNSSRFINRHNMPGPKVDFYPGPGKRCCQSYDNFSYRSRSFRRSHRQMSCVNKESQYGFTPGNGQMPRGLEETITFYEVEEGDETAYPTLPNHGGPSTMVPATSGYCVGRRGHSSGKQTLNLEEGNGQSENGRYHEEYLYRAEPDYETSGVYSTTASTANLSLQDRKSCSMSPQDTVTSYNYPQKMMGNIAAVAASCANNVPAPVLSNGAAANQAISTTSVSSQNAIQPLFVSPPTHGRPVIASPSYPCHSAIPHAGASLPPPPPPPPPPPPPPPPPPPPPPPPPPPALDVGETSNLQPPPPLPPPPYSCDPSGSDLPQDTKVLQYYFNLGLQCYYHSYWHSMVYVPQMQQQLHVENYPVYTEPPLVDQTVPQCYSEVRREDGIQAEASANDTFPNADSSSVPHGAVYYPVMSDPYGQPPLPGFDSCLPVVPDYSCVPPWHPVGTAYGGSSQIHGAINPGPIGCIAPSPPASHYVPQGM
How it was run: (§1)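 Fragment (200 µM) or vehicle was incubated for 3 h with triplicate HEK293T lysate samples of 495 µg, which were then treated with Biotin-Ahx-Ub-VS at 0.5 µM final for 1 h. Labelled DUBs were enriched on NeutrAvidin, digested with LysC and trypsin, and analysed by diaPASEF LC-MS/MS. Values are average log2 fragment/vehicle ratios from an unpaired t-test on global-median-normalised Spectronaut label-free quantities, using proteins with ≥2 unique peptides.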

ATXN3 = ATXN3 (UniProt P54252)
How it was run: as §1

BAP1 = target: T2, BAP1 (UniProt Q92560)
T2 sequence (whole entry): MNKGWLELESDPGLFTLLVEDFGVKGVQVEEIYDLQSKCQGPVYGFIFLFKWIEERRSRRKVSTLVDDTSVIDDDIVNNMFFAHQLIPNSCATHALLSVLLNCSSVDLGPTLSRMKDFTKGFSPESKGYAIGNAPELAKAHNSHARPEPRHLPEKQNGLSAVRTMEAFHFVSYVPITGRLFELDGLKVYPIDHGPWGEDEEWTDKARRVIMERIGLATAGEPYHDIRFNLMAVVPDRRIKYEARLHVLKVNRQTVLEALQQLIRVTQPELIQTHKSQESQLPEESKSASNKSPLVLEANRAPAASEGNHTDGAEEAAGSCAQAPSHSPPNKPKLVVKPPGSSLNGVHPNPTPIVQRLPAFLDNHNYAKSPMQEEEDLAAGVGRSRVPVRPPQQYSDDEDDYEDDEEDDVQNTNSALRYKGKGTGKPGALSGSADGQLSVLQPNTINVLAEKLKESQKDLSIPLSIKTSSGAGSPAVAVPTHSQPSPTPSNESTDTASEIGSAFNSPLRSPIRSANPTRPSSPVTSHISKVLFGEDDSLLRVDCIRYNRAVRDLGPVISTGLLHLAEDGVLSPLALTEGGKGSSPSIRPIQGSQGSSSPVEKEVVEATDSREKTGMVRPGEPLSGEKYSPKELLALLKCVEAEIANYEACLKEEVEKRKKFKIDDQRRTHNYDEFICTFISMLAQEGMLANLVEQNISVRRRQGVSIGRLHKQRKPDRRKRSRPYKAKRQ
How it was run: as §1

EIF3F = EIF3F (UniProt O00303)
How it was run: as §1

EIF3H = EIF3H (UniProt O15372)
How it was run: as §1

FAM105A = target: T3, FAM105A (UniProt Q9NUU6)
T3 sequence (whole entry): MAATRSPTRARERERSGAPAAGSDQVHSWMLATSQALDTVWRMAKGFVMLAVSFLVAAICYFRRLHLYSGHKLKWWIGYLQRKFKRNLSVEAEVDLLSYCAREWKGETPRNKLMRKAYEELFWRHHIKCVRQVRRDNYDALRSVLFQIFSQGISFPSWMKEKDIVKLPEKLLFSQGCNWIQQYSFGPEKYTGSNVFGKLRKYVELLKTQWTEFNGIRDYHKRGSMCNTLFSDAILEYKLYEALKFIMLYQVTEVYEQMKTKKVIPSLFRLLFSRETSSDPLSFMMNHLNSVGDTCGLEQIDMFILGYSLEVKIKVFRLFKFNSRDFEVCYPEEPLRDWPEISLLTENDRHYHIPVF
How it was run: as §1

OTUB1 = OTUB1 (UniProt Q96FW1)
How it was run: as §1

OTUD4 = target: T4, OTUD4 (UniProt Q01804)
T4 sequence (whole entry): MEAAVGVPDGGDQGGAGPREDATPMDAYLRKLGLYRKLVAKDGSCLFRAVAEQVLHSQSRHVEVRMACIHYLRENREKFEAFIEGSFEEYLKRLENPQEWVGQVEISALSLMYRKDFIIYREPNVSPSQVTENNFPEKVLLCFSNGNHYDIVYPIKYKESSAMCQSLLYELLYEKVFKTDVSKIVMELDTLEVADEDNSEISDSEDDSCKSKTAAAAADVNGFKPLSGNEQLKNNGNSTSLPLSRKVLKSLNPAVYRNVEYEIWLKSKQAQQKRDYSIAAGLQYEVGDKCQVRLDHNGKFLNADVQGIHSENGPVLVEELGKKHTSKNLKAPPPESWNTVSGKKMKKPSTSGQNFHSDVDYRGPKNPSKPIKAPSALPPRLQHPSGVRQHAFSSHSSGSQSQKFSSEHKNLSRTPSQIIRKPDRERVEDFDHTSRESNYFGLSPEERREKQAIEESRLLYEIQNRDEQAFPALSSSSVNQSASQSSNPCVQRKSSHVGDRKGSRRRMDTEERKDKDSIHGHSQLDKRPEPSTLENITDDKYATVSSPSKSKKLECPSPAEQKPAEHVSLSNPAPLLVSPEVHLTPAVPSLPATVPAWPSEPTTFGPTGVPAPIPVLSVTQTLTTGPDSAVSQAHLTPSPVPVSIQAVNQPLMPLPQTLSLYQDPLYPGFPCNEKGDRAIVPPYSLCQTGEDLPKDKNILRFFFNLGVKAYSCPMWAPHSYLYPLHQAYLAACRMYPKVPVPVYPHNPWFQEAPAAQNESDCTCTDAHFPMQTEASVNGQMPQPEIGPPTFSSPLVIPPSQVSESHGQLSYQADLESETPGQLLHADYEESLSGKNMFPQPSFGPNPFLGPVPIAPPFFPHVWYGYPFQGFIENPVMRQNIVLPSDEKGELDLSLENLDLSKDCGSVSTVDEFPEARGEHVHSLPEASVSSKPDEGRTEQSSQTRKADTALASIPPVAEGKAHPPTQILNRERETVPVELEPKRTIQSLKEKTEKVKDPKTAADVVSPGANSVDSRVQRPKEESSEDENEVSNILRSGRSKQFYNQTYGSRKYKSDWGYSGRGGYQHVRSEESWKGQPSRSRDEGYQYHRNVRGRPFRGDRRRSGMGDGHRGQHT
How it was run: as §1

OTUD5 = target: T5, OTUD5 (UniProt Q96G74)
T5 sequence (whole entry): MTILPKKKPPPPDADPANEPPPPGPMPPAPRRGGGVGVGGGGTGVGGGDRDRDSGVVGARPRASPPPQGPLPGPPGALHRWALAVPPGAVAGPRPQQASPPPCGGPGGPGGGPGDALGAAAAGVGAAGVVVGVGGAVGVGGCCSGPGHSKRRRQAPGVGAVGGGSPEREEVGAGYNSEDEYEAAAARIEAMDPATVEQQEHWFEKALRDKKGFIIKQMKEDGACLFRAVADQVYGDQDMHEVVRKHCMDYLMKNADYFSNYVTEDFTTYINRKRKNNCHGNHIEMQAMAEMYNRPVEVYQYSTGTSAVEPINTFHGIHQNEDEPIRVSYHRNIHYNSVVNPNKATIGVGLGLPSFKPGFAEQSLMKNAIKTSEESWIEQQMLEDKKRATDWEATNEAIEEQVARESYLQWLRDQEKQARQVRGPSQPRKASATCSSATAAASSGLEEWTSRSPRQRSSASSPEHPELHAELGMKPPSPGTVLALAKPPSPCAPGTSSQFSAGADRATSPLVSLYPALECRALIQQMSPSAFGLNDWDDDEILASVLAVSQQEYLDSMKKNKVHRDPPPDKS
How it was run: as §1

Measured: log2 ratio of Biotin-Ahx-Ub-VS probe labelling

Chain of ATXN3 (P54252 whole entry): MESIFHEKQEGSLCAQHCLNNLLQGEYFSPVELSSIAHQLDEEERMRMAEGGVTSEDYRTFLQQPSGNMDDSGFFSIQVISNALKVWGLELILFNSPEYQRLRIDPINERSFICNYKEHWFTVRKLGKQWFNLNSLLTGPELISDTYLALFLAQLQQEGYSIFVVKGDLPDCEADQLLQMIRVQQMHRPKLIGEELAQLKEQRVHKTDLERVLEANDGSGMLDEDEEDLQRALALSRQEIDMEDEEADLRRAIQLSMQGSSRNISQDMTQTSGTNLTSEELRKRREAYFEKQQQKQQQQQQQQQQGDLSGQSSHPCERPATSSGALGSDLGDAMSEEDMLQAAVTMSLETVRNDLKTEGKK
Chain of EIF3F (O00303 whole entry): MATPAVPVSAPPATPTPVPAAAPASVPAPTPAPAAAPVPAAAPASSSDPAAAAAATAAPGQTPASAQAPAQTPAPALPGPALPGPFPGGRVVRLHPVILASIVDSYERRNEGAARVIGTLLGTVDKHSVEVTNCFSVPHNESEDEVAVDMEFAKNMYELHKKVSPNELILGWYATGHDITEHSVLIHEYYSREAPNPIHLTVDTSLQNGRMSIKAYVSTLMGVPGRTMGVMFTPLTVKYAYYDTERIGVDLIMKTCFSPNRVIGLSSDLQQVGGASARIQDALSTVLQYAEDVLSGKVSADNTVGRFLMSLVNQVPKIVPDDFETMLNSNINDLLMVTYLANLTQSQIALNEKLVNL
Chain of OTUB1 (Q96FW1 whole entry): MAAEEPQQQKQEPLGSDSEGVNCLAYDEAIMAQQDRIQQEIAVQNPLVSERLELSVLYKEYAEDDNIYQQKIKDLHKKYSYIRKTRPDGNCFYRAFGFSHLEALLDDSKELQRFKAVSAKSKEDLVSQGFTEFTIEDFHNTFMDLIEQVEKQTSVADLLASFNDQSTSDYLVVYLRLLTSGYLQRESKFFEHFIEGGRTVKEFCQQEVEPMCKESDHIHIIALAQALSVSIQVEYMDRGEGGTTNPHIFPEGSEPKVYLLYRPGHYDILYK
Chain of EIF3H (O15372 whole entry): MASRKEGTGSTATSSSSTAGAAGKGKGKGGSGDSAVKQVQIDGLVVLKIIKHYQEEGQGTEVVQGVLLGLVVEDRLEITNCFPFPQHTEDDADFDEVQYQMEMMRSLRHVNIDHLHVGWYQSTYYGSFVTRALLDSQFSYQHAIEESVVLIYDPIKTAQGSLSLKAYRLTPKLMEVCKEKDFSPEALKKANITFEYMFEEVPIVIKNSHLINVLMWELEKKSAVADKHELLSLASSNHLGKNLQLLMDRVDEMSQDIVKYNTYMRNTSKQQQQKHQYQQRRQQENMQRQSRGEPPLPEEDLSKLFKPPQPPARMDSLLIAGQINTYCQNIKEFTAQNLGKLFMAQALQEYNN

CS(=O)(=O)c1ccc(CNC(=O)CCl)cc1
inactive: ALG13 -0.0665 | ATXN3 -0.381 | EIF3F -0.177 | EIF3H -0.0369 | FAM105A -0.0581 | OTUB1 -0.0582 | OTUD4 -0.317 | OTUD5 -0.368
active: BAP1 -3.17
